Screening results: PubChem BioAssay, National Center for Advancing Translational Sciences (NCATS)
Most compounds without a hit are left out; they make up all but 2.5% or so of the library.
Casp7 inh: caspase-7 (human) inhibition, allosteric or competitive; P55210; recombinant caspase-7, Ac-DEVD-AFC fluorescence rate; Potency, µM (top dose mostly 57.5 µM), without a hit: at the highest dose activity change, negative = inhibition, hits mostly inhibitors; 75,000 tested, 0.02% active; AID 889; active = well fitted inhibition curve with a large enough effect in the main read-out, with a control signal flat, not every such curve was filed as active; inconclusive = small, poorly fitted or top-dose-only effect, or a change in a side signal; also: % of control where 0% means no effect
Luciferase inh: inhibitors of firefly luciferase | purified firefly luciferase, luminescence, 8 min | AID 411 | 72,000 tested, 2.2% active | Potency, µM (titrated, usually from 57.1 µM), for inactives: top-dose activity change, negative = inhibition, hits mostly inhibitors | P08659; also: % is scaled to controls: 0 for no effect and ±100 for the full control effect; nearly all actives have a fitted effect of over 40% in size
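Luminescence read-out after 8 min at room temperature; enzyme reaction used luciferin plus 10 uM ATP (linear range) in imidazole buffer pH 7.2 with KCl, MgCl2, Tween 20 and BSA. Each sample was run as a titration.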
p53ts 32C tox: cytotoxicity in p53ts cells at permissive temperature. H1299-p53A138V at 32C, ATP luminescence viability, 24 h. Potency, µM (doses to about 46.1 µM), inactives show at the top dose activity change, negative = cytotoxicity, most hits filed as cytotoxic. 130,000 tested, 0.93% active. AID 924;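 also: 0% = DMSO and -100% = full killing by reference compound; nearly all actives have a fitted effect of over 55% in size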
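Viability by ATPlite luminescence after 24 h compound treatment (up to 46 uM) at the permissive 32C. Cells are H1299 carrying p53 A138V. Scale runs from DMSO basal to 100 uM tamoxifen as full kill; AC50 from Hill fits.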
IkB sig inh: IkB pathway inhibition in ABC-DLBCL cells; ABC-DLBCL IkBa-CBG/CBR dual luciferase ratio, 4 h; response scale: scaled: untreated 0%, proteasome inhibitor 100%; Potency, µM (series often up to 57.1 µM), inactives show top-dose IkBa stabilization activation; 110,000 tested, 0.04% active; AID 445; active = well fitted curve in the direction sought with a large enough effect in the signal ratio, not every such curve was filed as active; inconclusive = small, poorly fitted or top-dose-only effect, or a change in a side signal; the % refers to the signal ratio;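 also: the direction sought is a rising ratio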
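Curves were fitted separately to fusion (green), unfused (red) and ratio luminescence, then classed by r2, magnitude and activity. Cells: OCI-Ly3, 4 h compound plus doxycycline at 37C; 10 uM MG-132 defined full response.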
Caspase-1 inhib: caspase-1 (human) inhibition, allosteric or competitive; P29466; 75,000 tested, 0.03% active; Caspase-1 enzyme, Ac-WEHD-AFC fluorogenic rate; Potency, µM (titrated, usually from 57.5 µM), without a hit: top-dose activity change, negative = inhibition, actives largely listed as inhibitors; AID 900;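 also: plate controls were vehicle for no effect and no substrate for full effect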
p53ts 39C tox: cytotoxicity in p53ts cells at nonpermissive temperature. 130,000 tested, 1.5% active. H1299-p53A138V viability at 39C, ATP luminescence, 24 h. Potency, µM (doses to about 46.1 µM), for inactives: top-dose activity change, negative = cell killing, actives largely listed as cytotoxic. AID 902; also: % is scaled to controls: 0 for no effect and ±100 for the full control effect; nearly all actives have a fitted effect of over 55% in size
Active calls of the source: *; ? = inconclusive; . = no result shown; ! = not confirmed by another sample; [ ] = remark or other dose. Unless noted, calls follow the shape of the dose curve; as a rule, active = well fitted curve in the direction sought with a large enough effect; inconclusive = small, poorly fitted or top-dose-only effect, or another doubt; inactive = no such curve, though single readings can be large; an effect the other way counts as inactive or inconclusive. Potency is read from the fitted curve at half-maximal effect.

SMILES	Casp7 inh	Luciferase inh	p53ts 32C tox	IkB sig inh	Caspase-1 inhib	p53ts 39C tox
O=C(Nc1ccc2ccccc2c1)c1cccnc1	0%	13µM*	-29%	6%	0%	-28%
COc1ccc(C)cc1NC(=O)c1cnc2scc(C)n2c1=O	-9%	2%	-3%	?	-9%	3%
O=C(/C(C=Nc1ccc(Br)cc1)=C(/O)c1ccco1)C(F)(F)F	.	.	11µM*	.	.	11µM*
Cc1cc(C(=O)CN2C(=O)NC3(CCCc4ccccc43)C2=O)c(C)n1Cc1cccs1 (configuration not stated)	-5%	13µM*	-7%	1%	-4%	-6%
Cc1cc(C)cc(Oc2coc3cc(OCC(=O)NC4CCCCC4)ccc3c2=O)c1	.	.	4%	3%	.	24%
Cc1[nH]n2c(=O)cc(C(C)(C)C)nc2c1-c1ccccc1	1%	2%	-18%	6%	2%	?
CCN(CCCNC(=O)c1cc2c(=O)[nH]c3ccc(C)cc3c2s1)Cc1ccccc1	.	.	13µM*	?	.	13µM*
Cc1nn(-c2ccccn2)c(C)c1Oc1ccccc1O	2%	-6%	6%	1%	-1%	3%
COC(=O)c1cc2oc3ccccc3c2n1CC(=O)Nc1ccc(Cl)cc1F	.	.	-2%	10%	.	10µM*
Cc1cc(N2CCCCC2)n2ncc(-c3ccccc3)c2n1	?	4µM*	13µM*	4%	?	?
CCOC(=O)c1ccc(NC(=O)CC2SCCNC2=O)cc1 (configuration not stated)	1%	-13%	13µM*	-4%	-1%	13µM*
O=C(Nc1ccc(Cl)cc1)Nc1ccccc1C(=O)NCc1ccco1	0%	7.9µM*	-1%	?	0%	-15%
Cc1ccc2nc(NC(=O)Cn3cc4c(n3)CCCCC4)sc2c1	-17%	1%	-5%	0%	-8%	2%
Cc1ccn2c(Nc3ccccc3)c(-c3c[nH]c4ccccc34)nc2c1	.	.	-22%	?	.	16µM*
CCCCc1ccc(C(=O)Nc2ccc3nc(N(CC)CC)cc(C)c3c2)cc1	.	.	-5%	?	.	-9%
CN(C)C(=O)CSc1nnc2sc3ccccc3n12	-1%	0%	2%	2%	1%	-5%
COc1cccc(NC(=O)c2cnc(SCC(=O)N3CCOCC3)n(C)c2=O)c1	.	.	10%	?	.	13µM*
CN(CCCNC(=O)c1cc2c(Cl)nc3ccccc3c2s1)Cc1ccccc1	.	.	3%	?	.	?
CCN[C@@H]1C[C@H](N)[C@H](O[C@H]2OC(CN)=CC[C@H]2N)[C@@H](O)[C@H]1O[C@H]1OC[C@@](C)(O)[C@@H](NC)[C@@H]1O	0%[25.7 µM]	-2%[25.5 µM]	0%[20.6 µM]	0%[25.6 µM]	-3%[25.7 µM]	0%[20.6 µM]
Cc1ccc(NC(=O)C2CCCNC2=O)nc1 (configuration not stated)	0%	0%	5%	-1%	1%	6%
CC(=O)OC1C(OC(C)=O)N(C(C)=O)C(=O)N1C(C)=O (configuration not stated)	-3%	-2%	-3%	0%	-1%	-3%
Cc1occc1C(=O)Nc1cccc2ccccc12	-1%	25µM*	-26%	?	2%	-25%
O=C(/C=C/Nc1ccccc1Br)c1ccccn1	-11%	0.1µM*	0.79µM*	?	-10%	1.3µM*
Cc1ccc(C)c(N2CCN(C(=O)C3CCN(C(=O)c4cc5sccc5n4C)CC3)CC2)c1	.	.	28%	?	.	-26%
CC1CC(C)CN(C(=O)CSc2nnc(-c3ccc(F)cc3)o2)C1 (configuration not stated)	1%	3%	-8%	-5%	-2%	-13%
SMILES	Casp7 inh	Luciferase inh	p53ts 32C tox	IkB sig inh	Caspase-1 inhib	p53ts 39C tox
CCOc1ccc(NC(=O)N2CCC(c3ccc(C)cc3)C2)cc1 (configuration not stated)	.	.	8%	-2%	.	12%
CCCn1c(C)cc(C(=O)COC(=O)c2ccc(Cl)c(S(=O)(=O)N3CCCC3)c2)c1C	-5%	13µM*	?	5%	0%	?
COC(=O)C1CCN(c2csc3ccc(C)cc3c2=O)CC1	.	.	-25%	?	.	-30%
Cc1cn2c(=O)cc(COC(=O)c3ccc(NC(=O)c4ccc(C(C)(C)C)cc4)cc3)nc2s1	.	.	-18%	0%	.	-25%
CCOC(=O)Cc1csc(NC(=O)c2csc3c2CCCC3)n1	-7%	16µM*	-21%	?	-6%	?
CCOC(=O)N1CCN(C(=O)c2ccc3nc(N4CCC(C)CC4)sc3c2)CC1	-2%	-4%	-16%	-1%	2%	-12%
Oc1ccc(Nc2nc(-c3ccc(O)cc3)cs2)cc1	0%	16µM*	-3%	?	0%	7%
O=C(COc1cccc2cccnc12)Nc1nccs1	-1%	16µM*	?	?	1%	?
O=C(Nc1ccc2ccccc2c1)c1cnccn1	-5%	7.9µM*	?	14%	-4%	?
COc1ccc(C2(C(=O)Nc3c(C)n(C)n(-c4ccccc4)c3=O)CCCC2)cc1OC	0%	-1%	0%	-1%	-12%	10%
Cc1ccc(N2CCCn3c2cc(C)c(C#N)c3=O)cc1C	.	.	-5%	.	.	-6%
Cc1cccc(C)c1NC(=O)c1cc2sccc2n1Cc1ccc(F)cc1	.	.	-17%	1%	.	13µM*
O=C(CSc1c[nH]c2ccccc12)N1CCOCC1	0%	1%	-8%	-1%	0%	5%
Cn1c(/N=C/c2c[nH]c3ccccc23)nc2ccccc21	1%	0.63µM*	5%	7%	-1%	12%
COc1cccc(C(=O)Cn2c(NCCO)nc3ccccc32)c1	.	.	9%	.	.	-1%
CC(C)[C@H](Nc1ncnc2nc[nH]c12)C(=O)O	1%[11.5 µM]	1%[11.4 µM]	-11%[9.22 µM]	-1%[11.4 µM]	-3%[11.5 µM]	-1%[9.22 µM]
CN(C)c1ncnc2ccc(-c3cccc(C#N)c3)cc12	-3%	1%[2.29 µM]	-3%	-2%[11.4 µM]	-2%	-4%
CCc1cc(C(=O)Cc2nc3ccccc3[nH]2)c(O)cc1O	-4%	10µM*	-1%	1%	0%	-19%
CNCC[C@@H](Oc1ccccc1C)c1ccccc1	0%	0%	-1%	1%	1%	-24%
COc1ccc2nc3c(cc2c1)Cc1ccccc1-3	-7%	.	0.79µM*	.	-4%	0.79µM*
CCOc1ccc(/C=C/C(=O)c2cccs2)cc1	?	.	25µM*	.	-14%	-12%
Cc1nn(CC(=O)NC2CCC(C)CC2)c(=O)c2c1sc1ccccc12 (configuration not stated)	.	.	-19%	?	.	?
Cc1ccccc1NC(=O)CCNC(=O)Cn1ccc2ccccc2c1=O	.	.	-2%	0%	.	6%
